Only some compounds are listed: those with a hit (about 1.8% of all), similar ones and a draw of the others.
GCN5L2 inh: inhibitors of human GCN5L2 histone acetyltransferase; GCN5L2 HAT assay, ThioGlo1 CoA-SH fluorescence; AID 504327; Potency, µM (highest dose often 58.9 µM), without a hit: at the highest dose activity change, negative = inhibition, usual class: inhibitors; 0.21% of 390,000 active; further: on the % scale 0 is the no-effect control and ±100 the full control effect
Target sequence (Q92830 whole entry, looked up): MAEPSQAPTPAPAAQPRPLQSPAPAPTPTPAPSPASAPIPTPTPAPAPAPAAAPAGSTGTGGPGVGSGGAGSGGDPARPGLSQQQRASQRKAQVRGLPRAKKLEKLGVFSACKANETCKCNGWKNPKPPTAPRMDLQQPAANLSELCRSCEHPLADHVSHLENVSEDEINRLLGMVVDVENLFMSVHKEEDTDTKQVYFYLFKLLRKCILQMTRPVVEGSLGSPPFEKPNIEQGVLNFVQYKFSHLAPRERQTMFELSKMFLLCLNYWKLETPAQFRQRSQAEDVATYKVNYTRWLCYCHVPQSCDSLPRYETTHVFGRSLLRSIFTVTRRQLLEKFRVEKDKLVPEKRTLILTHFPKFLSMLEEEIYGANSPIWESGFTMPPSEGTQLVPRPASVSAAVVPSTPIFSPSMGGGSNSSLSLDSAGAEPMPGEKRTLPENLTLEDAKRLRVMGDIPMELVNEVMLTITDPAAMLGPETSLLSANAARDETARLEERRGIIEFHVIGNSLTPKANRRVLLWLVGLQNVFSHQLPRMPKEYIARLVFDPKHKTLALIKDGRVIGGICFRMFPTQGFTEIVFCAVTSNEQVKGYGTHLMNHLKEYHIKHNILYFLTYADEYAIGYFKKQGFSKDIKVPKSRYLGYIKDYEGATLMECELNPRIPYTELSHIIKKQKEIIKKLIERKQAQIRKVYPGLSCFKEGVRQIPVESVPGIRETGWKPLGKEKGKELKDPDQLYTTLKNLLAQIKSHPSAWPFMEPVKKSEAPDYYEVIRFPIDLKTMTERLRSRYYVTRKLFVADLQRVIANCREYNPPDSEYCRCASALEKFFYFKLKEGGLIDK
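GCN5L2 (20 nM) in 50mM HEPES pH 7.5, 0.1mM EDTA, 0.01% Tween-20 preincubated 15 min with compounds at room temperature. Reaction started with H3(1-25) 75uM, acetyl-CoA 70uM, ThioGlo1 50uM; CoA-thiol fluorescence (Ex340/Em540) read at 0 and 20 min.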
HEK293 tox: cytotoxicity counter-screen for GLP-1 receptor inverse agonists. 0.13% of 410,000 active. HEK293 cAMP-luciferase reporter cells, luminescence, 24 h. Potency, µM (series often up to 38.3 µM), inactives show at the highest dose activity change, negative = inhibition, usual class: inhibitors;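 further: loss of luciferase light is scored as toxicity; on the % scale 0 is the no-effect control and ±100 the full control effect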
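Luminescence readout: signal drop marks cytotoxicity. Plated cells grew 12 h at 37 °C, 5% CO2, received 23 nL compound for 24 h, then got luciferase reagent, read after 12 min at RT.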
GLP1R ag: agonists of human GLP-1 receptor | P43220 | HEK293 GLP-1R CRE-luciferase, luminescence, 4-6 h; cells express a hypersensitive GLP-1R form | Potency, µM (titrated, usually from 45.6 µM), without a hit: top-dose activation, most hits filed as activators | 0.007% of 380,000 active | AID 624172; further: % of control where 0% means no effect
RGS4 inh: human RGS4 inhibition | Potency, µM (highest dose often 114 µM), without a hit: at the highest dose activity change, negative = inhibition, usual class: inhibitors | 0.039% of 390,000 active | Transcreener GDP fluorescence polarization, RGS4-accelerated GTP hydrolysis; further: on the % scale 0 is the no-effect control and ±100 the full control effect; nearly all actives have a fitted effect of over 75% in size
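MLSMR compounds (23 nl, pin-transferred) preincubated 10 min at room temperature with a 500nM (2x) first reagent, then RGS4 at 900nM (2x) plus Transcreener GDP mix added; fluorescence polarization (620/688 nm) read before and after 90 min at 30 °C.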
PTHR1 agonist: agonists of human PTHR1 parathyroid hormone receptor; 0.075% of 410,000 active; Q03431; HEK293 GP2 PTHR1 cells, GloSensor cAMP luminescence, 1 h; Potency, µM (doses to about 115 µM), inactives show top-dose activation, usual class: activators; further: nearly all actives have a fitted effect of over 55% in size
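HEK-293-derived GP2 cells expressing PTHR1 and a GloSensor cAMP reporter, 3,000/well, plated overnight, given luciferin plus IBMX (each 0.5 mM as added) for 1 h at 37 °C, then compound for 1 h at 37 °C. Luminescence was read after 15 min at room temperature.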
GLP1R inv ag: acts as inverse agonist at human GLP-1 receptor | HEK293 GLP-1R CRE-luciferase, luminescence, 24 h; GLP-1R form is constitutively active | Potency, µM (doses to about 38.3 µM), inactives show at the top dose activity change, negative = inhibition, hits mostly inhibitors | 1.6% of 410,000 active | AID 624417; further: on the % scale 0 is the no-effect control and ±100 the full control effect; nearly all actives have a fitted effect of over 55% in size
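Assay principle: reduced luminescence from a cAMP-responsive reporter in HEK293 cells co-expressing a constitutively active GLP-1R. Conditions: 24 hr compound incubation, 37 deg C, 5% CO2.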
Numbers without * were called inactive; i = inactive; ? = inconclusive; · = not tested or not shown; ! = not active in a repeat; [ ] = another dose, or the depositor's remark. The call rests on the fitted dose curve; in most records, active means well fitted curve in the direction sought with a large enough effect; inconclusive means small, poorly fitted or top-dose-only effect, or another doubt; inactive means no such curve, though single readings can be large; an effect the other way counts as inactive or inconclusive. Potency means the concentration at half of the fitted maximal effect.

SMILES	GCN5L2 inh	HEK293 tox	GLP1R ag	RGS4 inh	PTHR1 agonist	GLP1R inv ag
Cc1ccc(C(CC(=O)NCCCN(C)C)c2ccc(OC(C)C)cc2)cc1 (stereo not given)	-3%	-17%	8%	2%	i	11µM*
CCCc1cc2nnc(SCC(=O)N(C)C3CCCCC3)n2c(N)n1	-3%	-2%	2%	-10%	0%	2%
Clc1ccc(-c2noc(CN3CCOCC3)n2)cc1	-7%	-5%	2%	-17%	-25%	16%
Cc1ccc(OCCCCN2CCC(C)CC2)c(Br)c1	-3%	?	9%	-21%	-26%	0%
Cc1ccc(C2(c3noc(CN4CCC(c5ccncc5)CC4)n3)CCCC2)cc1	?	-19%	?	-18%	-32%	4µM*
CNC(=O)C(=O)NCC1OCCN1S(=O)(=O)c1ccc(C)cc1 (stereo not given)	-6%	6%	-28%	4%	-16%	4%
O=C(c1ccccc1Br)N(Cc1ccccc1)c1ccccc1	-6%	3%	15%	5%	-19%	8.9µM*
Cc1cccc(-c2cccc3nccn23)c1	·	-3%	0%	·	i	22%
O=C(c1ccccc1F)N(Cc1nc2ccccc2c(=O)[nH]1)C1CCCC1	-4%	?	-3%	17%	-6%	10µM*
Cc1ccc(-n2ncc3c(NC4CCCCC4)ncnc32)cc1	2%	-21%	·	-14%	-20%	10µM*
NC(=O)[C@@H]1CCCN1C(=O)c1ccc2nc(Cc3cccc(Cl)c3)oc2c1	-6%	-3%	-4%	-4%	i	6%
O=C(N/N=C\c1cccc(Cl)c1)c1ccc(Cn2cc(Br)c([N+](=O)[O-])n2)o1	-5%	-14%	-6%	-18%	-14%	?
COc1cc(NC(=O)c2ccc3oc(=O)c(S(=O)(=O)c4ccccc4)cc3c2)cc(OC)c1	-12%	23%	·	-21%	-20%	7%
CCCCNc1c(-c2ccc(OC)c(SC3CCCCC3)c2)nc2ccc(C)cn12	-19%	4%	-5%	27%	-11%	7%
Cc1cc(C)cc(NC(=S)NCC2CCN(C(C)c3ccccc3)C2)c1 (stereo not given)	-1%	-28%	7%	-9%	i	10µM*
COc1cccc(NC(=O)N2CCN(c3cccc(C)c3)C(C)C2)c1 (stereo not given)	-11%	-8%	1%	-11%	-3%[57.5 µM]	10µM*
COc1ccc(-c2coc3c(C(=O)NCc4ccco4)cccc23)c(C)c1	·	-7%	-2%	·	-44%	4.5µM*
COc1ccc(/C=N/n2c(C)nc3ccccc3c2=O)cc1	-5%	-4%	9%	-3%	i	13%
Cc1ccc(C)c(C(=O)OCC(=O)Nc2cccc(S(=O)(=O)N3CCCCC3)c2)c1	-9%	-4%	-1%	-2%	-86%	1.4µM*
CCOC(=O)c1c(NC(=S)N2CCOCC2)sc2c1CCN(C(=O)OCC)C2	2%	?	10%	?	-26%	10µM*
OC[C@@H]1[C@@H](c2ccc(Cl)cc2)C(c2cccc(Cl)c2)=NN1c1ccccc1	28µM*!	325%	-1%	-12%	i	?
CC(C)(C)OC(=O)N1CCC(c2cc(-c3cccs3)n[nH]2)CC1	-19%	-4%	21%	15%	-34%	10µM*
CCNC(=O)C1CCCN(C(=O)c2cccc(OC(F)(F)F)c2)CC1 (stereo not given)	·	7%	-3%	·	-16%	14%
c1ccc2sc(Sc3ncnc4sccc34)nc2c1	-4%	-27%	6%	-18%	-27%	?
CC(NC(=O)c1ccc(Br)cc1)c1ccc2c(c1)CCCC2 (stereo not given)	-2%	-2%	2%	-20%	-37%	10µM*
SMILES	GCN5L2 inh	HEK293 tox	GLP1R ag	RGS4 inh	PTHR1 agonist	GLP1R inv ag
CCn1nc(NS(=O)(=O)c2ccccc2)c2cc3cccc(C)c3nc21	2%	-4%	3%	6%	i	0%
Cc1cc(C)c(S(=O)(=O)Nc2ccc3c4c(cccc24)CC3)c(C)c1	2%	-33%	5%	-42%	-36%	4.5µM*
Cc1cc(Nc2cccc(Cl)c2)nc2ccc(NC(=O)Cc3cccc(C(F)(F)F)c3)cc12	-7%	?	-10%	25%	-12%	4µM*
CCCCNC(=O)CSc1nc2ccccc2nc1Cc1ccc(C)cc1	-12%	5%	2%	14%	-20%	0%
Cc1ccc(S(=O)(=O)N2C[C@H]3n4c(=O)ccc(=O)n4C[C@H](OC(=O)NCc4ccccc4)[C@@]3(O)C2)cc1	·	-11%	-5%	·	-64%	?
CCOC(=O)CSc1nnc(-c2nnc(SCC(=O)OCC)n2CC)n1CC	0%	7%	0%	-6%	-21%	7%
CC(C)NC(=S)N/N=C/C1=CCC2CC1C2(C)C (stereo not given)	-8%	?	17%	-20%	-27%	8.9µM*
O=C(C[n+]1ccc(-c2cc(C(=O)Nc3cccc(C(F)(F)F)c3)c3ccccc3n2)cc1)c1cccc([N+](=O)[O-])c1	-18%	?	-1%	-2%	-9%	11µM*
COC(=O)[C@]12CCCCC=C1N(Cc1ccc(Cl)cc1Cl)C(=O)[C@H](CC(=O)N1CCC(c3ccccc3)CC1)C2	·	4%	-3%	·	-19%	11µM*
CC(C)NC(=O)c1ccc(CSCc2ccccc2Cl)o1	0%	-20%	12%	-7%	-18%	8.9µM*
CC(=O)C1=C(c2ccc(Cl)c(Cl)c2)N(C(C)=O)n2c(C)nnc2S1	-12%	-21%	·	22%	i	11µM*
Cc1cc(C)n(-c2ccc(C(=O)Nc3ccc(S(=O)(=O)NCc4ccco4)cc3)cc2)n1	-5%	-25%	-16%	5%	-28%[57.5 µM]	11µM*
CCCCCCC[C@@H](C/C=C/CCC(=O)N(C)C/C(=C/Cl)C/C(=C\C(=O)N1CC(OC)=CC1=O)OC)OC	-9%	2%	-3%	-7%	-51%	-27%
COc1ccc(S(=O)(=O)N2CCCCCC2)cc1C(=O)NCc1ccc(C)cc1	-9%	-6%	-4%	36%	i	10µM*
